Shown are actives, neighbours in structure and some others; about 12% of the full set was active somewhere.
L3MBTL1 inh: qHTS Assay for the Inhibitors of L3MBTL1; Lethal(3)malignant brain tumor-like protein 1 (Homo sapiens), Q9Y468; AlphaScreen L3MBTL1–H3K9me1 peptide binding; Potency, µM (titrated, usually from 57.1 µM), most hits filed as inhibitors; actives 0.66% (n = 230,000); AID 485360, 2010; note: nearly all actives have a fitted effect of over 60% in size
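AlphaScreen assay: L3MBTL1 (50 nM final) was preincubated 30 min at room temperature with biotinylated H3(1-15)K9me1 peptide (75 nM final), then 30 min with library compounds; streptavidin donor and nickel chelate acceptor beads (10 ug/mL final) added, 30 min dark.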
HP1b chromo inh: HTS for Inhibitors of HP1-beta Chromodomain Interactions with Methylated Histone Tails; actives 0.56% (n = 390,000); Potency, µM (doses to about 114 µM), hits mostly inhibitors; Chromobox protein homolog 1 (Homo sapiens), P83916; AlphaScreen HP1-beta / biotin-H3K9me3 peptide binding; note: nearly all actives have a fitted effect of over 70% in size
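AlphaScreen: HP1-beta (50 nM) preformed 30 min with biotin-H3(1-18)K9me3 peptide (50 nM) in PBS pH 7.4, 0.01% Tween-20. Compound added for 30 min at RT, then streptavidin donor/nickel chelate acceptor beads (10 ug/mL) for 30 min.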
JMJD2A Tudor inh: qHTS Assay for Inhibitors of JMJD2A-Tudor Domain; Lysine-specific demethylase 4A (Homo sapiens), O75164; AlphaScreen JMJD2A-Tudor / H3K4me3 peptide binding; Potency, µM (series often up to 114 µM), actives largely listed as inhibitors; actives 4.4% (n = 390,000); AID 504339, 2011; note: nearly all actives have a fitted effect of over 50% in size
G9a block: qHTS Assay for Inhibitors of Histone Lysine Methyltransferase G9a; Potency, µM (doses to about 102 µM), hits mostly inhibitors; G9a H3K9 monomethylation, AlphaScreen, 2 h; Histone-lysine N-methyltransferase EHMT2 (Homo sapiens), Q96KQ7; actives 8.8% (n = 350,000); AID 504332, 2011; note: nearly all actives have a fitted effect of over 75% in size
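Methyltransferase reactions run at room temperature for 2 h (20 nM enzyme, 500 nM biotin-H3K9 peptide, 20 uM SAM) after a 15 min compound preincubation; product detected by AlphaScreen beads and anti-H3K9me1 antibody.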
BAZ2B block: qHTS Assay for Inhibitors of BAZ2B | Bromodomain adjacent to zinc finger domain protein 2B (Homo sapiens), Q9UIF8 | AlphaScreen BAZ2B-H3K14Ac peptide displacement | Potency, µM (highest dose often 114 µM), actives largely listed as inhibitors | actives 4.4% (n = 360,000); note: nearly all actives have a fitted effect of over 60% in size
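Complex of BAZ2B and biotin-H3K14Ac (50 nM apiece) forms over 30 min at RT, then faces library compounds up to 110 uM for another 30 min; AlphaScreen beads added, 20 min dark incubation, luminescence read.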
Sfp inh: qHTS Assay for Inhibitors of Bacillus subtilis Sfp phosphopantetheinyl transferase (PPTase). 4'-phosphopantetheinyl transferase ffp (Bacillus subtilis), Q9F4F7. Biochemical Sfp PPTase activity, qHTS. Potency, µM, actives largely listed as inhibitors. actives 3.5% (n = 310,000). AID 1490, 2009;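 note: the enzyme is Sfp with the accession as filed and its product quenches rhodamine fluorescence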
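With Hepes-Na pH 7.6 buffer containing 10 mM MgCl2, Sfp (15 nM) modified BHQ-2-YbbR (12.5 uM) using rhodamine-CoA (5 uM). Two reads 30 minutes apart at 525/598 nm yielded each well's rate.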
A number is an active result; n = inactive; u = inconclusive; x = no result shown; [ ] = dose if it differs, or a comment. Calls come from the whole dose curve; as a rule, active = well fitted curve in the direction sought with a large enough effect; inconclusive = small, poorly fitted or top-dose-only effect, or another doubt; inactive = no such curve, though single readings can be large; an effect the other way counts as inactive or inconclusive.

SMILES | L3MBTL1 inh | HP1b chromo inh | JMJD2A Tudor inh | G9a block | BAZ2B block | Sfp inh
Cc1cccc(C)c1OCCCN1CCOCC1 | x | n | n | 35µM | n | n
O=C(CSc1ccc2nnc(-c3ccc(F)cc3)n2n1)NCC1CCCO1 (configuration not stated) | n | n | n | 20µM | n | n
O=C(Cn1c(=O)c2cccn2c2ccc(F)cc21)N1CCN(c2ccccc2F)CC1 | x | n | n | n | n | x
CC1CCN(CCCCOc2cccc(C(C)C)c2)CC1 | x | n | 56.2µM | 39.8µM | u | n
O=S1(=O)N=C(Oc2cccc(C(F)(F)F)c2)c2ccccc21 | x | x | n | x | x | x
CC1=C(C(=O)Nc2ccccc2)C(c2ccco2)NC(=O)N1 (configuration not stated) | x | n | n | x | x | x
O=C(/C=C/c1ccco1)Nc1cccc(C(=O)Nc2ccccc2C(=O)O)c1 | 14.1µM | n | 79.4µM | x | u | 56.2µM
COc1ccc(CNc2ncnc3ccc(-c4cccc(NS(C)(=O)=O)c4)cc23)c(OC)c1 | x | x | x | n[0.501 µM] | x | n
COc1ccc(S(=O)(=O)N2CCN(Cc3cccc([N+](=O)[O-])c3)CC2)cc1 | x | u | 20µM | x | x | x
CCOC(=S)SCC(=O)N1CCc2ccccc2C1C1C(=O)CCCC1=O (configuration not stated) | n | n | n | u | u | 56µM
COc1ccc(NC(=O)CC(C)NCCCN2CCCC2=O)cc1 (configuration not stated) | x | u | 18µM | 56µM | u | u
COC(=O)c1cc(S(=O)(=O)N2CCOCC2)c(Cl)cc1N1CCOCC1 | x | n | n | n | n | n
O=C1N/C(=N\S(=O)(=O)Cc2ccccc2)S/C1=C/c1cc([N+](=O)[O-])ccc1O | n | n | n | 40µM | n | 28µM
Cc1[nH]c2ccc(F)cc2c1CCN(Cc1ccncc1)C(=S)Nc1ccc(F)cc1 | x | n | u | u | x | n
CCOC(=O)c1c(N)sc(C(O)(C(F)(F)F)C(F)(F)F)c1-c1ccc(OC)cc1OC | n | n | n | 79µM | u | n
Cc1ccc(C(=O)NC(=S)N2CC(C)OC(C)C2)cc1[N+](=O)[O-] (configuration not stated) | n | n | n | 40µM | n | n
C[C@@H]1NC(=O)c2cc([N+](=O)[O-])cc(I)c2OCC[C@@H](C(=O)NC(CC(=O)O)C(N)=O)NC(=O)[C@H](CCC(=O)O)NC1=O (some centres not stated) | u | n | u | 35.5µM | n | n
COc1cccc(S(=O)(=O)N2CCN(S(=O)(=O)c3ccc4c(c3)OCCO4)CC2)c1 | x | x | n | x | x | x
CCCCC(=O)Nc1nnc(-c2ccco2)o1 | n | n | 10µM | n | 79µM | n
Cc1cc(C)nc(SCC(=O)NNC(=O)c2cccs2)n1 | n | u | n | 56µM | n | n
COc1ccccc1NC(=O)Cn1c(=O)n(Cc2ccccc2)c(=O)c2c1c1cc(C)ccc1n2C | x | n | n | n | n | x
COc1cccc(-c2cc(C(=O)NC3CC3)c3ccccc3n2)c1 | x | n | n | x | n | n
O=c1c2ccccc2n(Cc2c(F)cccc2Cl)c(=O)n1Cc1ccccc1 | x | n | n | n | n | x
Clc1nc(-c2cccnc2)nc2scc(-c3ccccc3)c12 | n | n | n | n | n | n
O=[N+]([O-])c1ccc(OCCCCN2CCc3ccccc3C2)cc1 | n | u | 20µM | 35.5µM | 79.4µM | n
c1ccc2c(c1)CCN(C1=Nc3cccc4cccc1c34)C2 | u | u | u | u | 32µM | n
O=C(c1csc(Nc2cccc3ccccc23)n1)N1CCCC1 | x | n | n | n | 39.8µM | n
CN(c1ccc([N+](=O)[O-])cc1/C=N/NC(=O)COc1ccccc1)C1CCCCC1 | n | n | n | n | n | n

Screening results from PubChem.
